# Test results: the supplement of paper PMC8728848
# The full list was thinned out, with the strongest signals kept by preference.
# B1: PNGase F (Flavobacterium meningosepticum) (protein)
# chain: GIPAPADNTVNIKTFDKVKNAFGDGLSQSAEGTFTFPADVTAVKTIKMFIKNECPNKTCLEWDRYANVYVKNKTTGEWYEIGRFITPYWVGTEKLPRGLEIDVTDFKSLLSGNTELKIYTETWLAKGREYSVDFDIVYGTPDYKYSAVVPVVQYNKSSIDGVPYGKAHTLALKKNIQLPTNTEKAYLRTTISGWGHAKPYDAGSRGCAEWCFRTHTIAINNSNTFQHQLGALGCSANPINNQSPGNWTPDRAGWCPGMAVPTRIDVLNNSLIGSTFSYEYKFQNWTNNGTNGDAFYAISSFVIAKSNTPISAPVVTNLDPHHHHHH
# Tests used:
# Assay in all cases: glycan array binding signal (z-score within array); higher = stronger binding
# Details in all cases: glycan notation: IUPAC condensed, linker removed; mutation: D57L
# [1] = target: Fuc(a1-2)Gal(b1-3)GlcNAc(b1-2)Man(a1-3)[Fuc(a1-2)Gal(b1-3)GlcNAc(b1-2)Man(a1-6)]Man(b1-4)GlcNAc(b1-4)GlcNAc
# Summary of the method: (§1)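 From the Consortium for Functional Glycomics database, 3228 arrays were curated, keeping only those whose protein sequence was available. Binding is given as a within-array Z-score averaged across arrays sharing a protein sequence and across linkers. Negative Z-scores can be read as non-binding.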
# [2] = target: Fuc(a1-2)Gal(b1-3)GlcNAc(b1-3)Gal(b1-4)Glc
# Summary of the method: as §1
# [3] = target: Fuc(a1-2)Gal(b1-3)GlcNAc(b1-3)[Gal(b1-4)GlcNAc(b1-6)]Gal(b1-4)Glc
# Summary of the method: as §1
# [4] = target: Fuc(a1-2)Gal(b1-3)GlcNAc(b1-3)[Neu5Ac(a2-6)Gal(b1-4)GlcNAc(b1-6)]Gal(b1-4)Glc
# Summary of the method: as §1
# [5] = target: Fuc(a1-2)Gal(b1-4)Fuc(a1-3)]GlcNAc(b1-2)Man(a1-3)[Fuc(a1-2)Gal(b1-4)[Fuc(a1-3)]GlcNAc(b1-2)Man(a1-6)]Man(b1-4)GlcNAc(b1-4)GlcNAc
# Summary of the method: as §1
# [6] = target: Fuc(a1-2)Gal3S(b1-4)GlcNAc
# Summary of the method: as §1
# [7] = target: Fuc(a1-2)Gal6S(b1-3)GlcNAc6S
# Summary of the method: as §1
# [8] = target: Fuc(a1-2)[Gal(a1-3)]Gal(b1-3)GalNAc(b1-3)Gal(a1-4)Gal(b1-4)Glc
# Summary of the method: as §1
# [9] = target: Fuc(a1-2)[Gal(a1-3)]Gal(b1-4)GlcNAc(b1-2)Man(a1-3)[Fuc(a1-2)[Gal(a1-3)]Gal(b1-4)GlcNAc(b1-2)Man(a1-6)]Man(b1-4)GlcNAc(b1-4)[Fuc(a1-6)]GlcNAc
# Summary of the method: as §1
# [10] = target: Fuc(a1-2)[Gal(a1-3)]Gal(b1-4)GlcNAc(b1-6)GalNAc
# Summary of the method: as §1
# [11] = target: Fuc(a1-3)[Gal3S(b1-4)]GlcNAc6S
# Summary of the method: as §1
# Gal(a1-3)GalNAc = target: Gal(a1-3)GalNAc
# Summary of the method: as §1
# [12] = target: Gal(b1-3)GalNAc(b1-4)Gal(b1-4)Glc
# Summary of the method: as §1
# [13] = target: Gal(b1-3)GlcNAc(b1-3)Gal(b1-4)GlcNAc
# Summary of the method: as §1
# [14] = target: Gal(b1-3)[Fuc(a1-4)]GlcNAc(b1-2)Man(a1-3)[Gal(b1-3)[Fuc(a1-4)]GlcNAc(b1-2)Man(a1-6)]Man(b1-4)GlcNAc(b1-4)[Fuc(a1-6)]GlcNAc
# Summary of the method: as §1
# [15] = target: Gal(b1-4)GlcNAc(a1-6)Gal(b1-4)GlcNAc
# Summary of the method: as §1
# [16] = target: Gal(b1-4)GlcNAc(b1-2)Man(a1-3)[Man(a1-6)]Man(b1-4)GlcNAc(b1-4)GlcNAc
# Summary of the method: as §1
# [17] = target: Gal(b1-4)GlcNAc(b1-2)Man(a1-6)Man(b1-4)GlcNAc(b1-4)GlcNAc
# Summary of the method: as §1
# [18] = target: Gal(b1-4)GlcNAc(b1-3)Gal(b1-4)GlcNAc(b1-2)[Gal(b1-4)GlcNAc(b1-3)Gal(b1-4)GlcNAc(b1-6)]Man(a1-6)[Gal(b1-4)GlcNAc(b1-3)Gal(b1-4)GlcNAc(b1-2)Man(a1-3)]Man(b1-4)GlcNAc(b1-4)GlcNAc
# Summary of the method: as §1
# [19] = target: Gal(b1-4)GlcNAc(b1-3)Gal(b1-4)GlcNAc(b1-3)Gal(b1-4)GlcNAc(b1-2)Man(a1-3)[Gal(b1-4)GlcNAc(b1-3)Gal(b1-4)GlcNAc(b1-3)Gal(b1-4)GlcNAc(b1-2)Man(a1-6)]Man(b1-4)GlcNAc(b1-4)[Fuc(a1-6)]GlcNAc
# Summary of the method: as §1
# [20] = target: Gal(b1-4)GlcNAc(b1-3)Gal(b1-4)GlcNAc(b1-3)Gal(b1-4)GlcNAc(b1-3)Gal(b1-4)GlcNAc(b1-3)Gal(b1-4)GlcNAc(b1-2)Man(a1-3)[Gal(b1-4)GlcNAc(b1-3)Gal(b1-4)GlcNAc(b1-3)Gal(b1-4)GlcNAc(b1-3)Gal(b1-4)GlcNAc(b1-3)Gal(b1-4)GlcNAc(b1-2)Man(a1-6)]Man(b1-4)GlcNAc(b1-4)[Fuc(a1-6)]GlcNAc
# Summary of the method: as §1
# [21] = target: Gal(b1-4)GlcNAc(b1-3)[GlcNAc(b1-6)]Gal(b1-4)GlcNAc
# Summary of the method: as §1
# Gal3S(b1-3)GalNAc = target: Gal3S(b1-3)GalNAc
# Summary of the method: as §1
# Gal3S6S(b1-4)GlcNAc6S = target: Gal3S6S(b1-4)GlcNAc6S
# Summary of the method: as §1
# Gal6S(b1-4)Glc = target: Gal6S(b1-4)Glc
# Summary of the method: as §1
# Gal6S(b1-4)GlcNAc = target: Gal6S(b1-4)GlcNAc
# Summary of the method: as §1
# Glc(a1-6)Glc(a1-6)Glc = target: Glc(a1-6)Glc(a1-6)Glc
# Summary of the method: as §1
# [22] = target: Glc(a1-6)Glc(a1-6)Glc(a1-6)Glc
# Summary of the method: as §1
# [23] = target: GlcNAc(b1-2)[GlcNAc(b1-4)]Man(a1-3)[GlcNAc(b1-2)Man(a1-6)]Man(b1-4)GlcNAc(b1-4)GlcNAc
# Summary of the method: as §1
binder,measurement,setting,value
B1,glycan array binding signal (z-score),[1],3.35
same,glycan array binding signal (z-score),[2],-0.517
same,glycan array binding signal (z-score),[3],0.038
same,glycan array binding signal (z-score),[4],-0.604
same,glycan array binding signal (z-score),[5],7.24
same,glycan array binding signal (z-score),[6],-0.942
same,glycan array binding signal (z-score),[7],4.52
same,glycan array binding signal (z-score),[8],-0.247
same,glycan array binding signal (z-score),[9],1.68
same,glycan array binding signal (z-score),[10],1.12
same,glycan array binding signal (z-score),[11],-0.29
same,glycan array binding signal (z-score),Gal(a1-3)GalNAc,-0.507
same,glycan array binding signal (z-score),[12],-0.31
same,glycan array binding signal (z-score),[13],-0.079
same,glycan array binding signal (z-score),[14],4.53
same,glycan array binding signal (z-score),[15],-1.25
same,glycan array binding signal (z-score),[16],2.77
same,glycan array binding signal (z-score),[17],0.974
same,glycan array binding signal (z-score),[18],3.43
same,glycan array binding signal (z-score),[19],0.367
same,glycan array binding signal (z-score),[20],0.345
same,glycan array binding signal (z-score),[21],3.02
same,glycan array binding signal (z-score),Gal3S(b1-3)GalNAc,-0.275
same,glycan array binding signal (z-score),Gal3S6S(b1-4)GlcNAc6S,3.81
same,glycan array binding signal (z-score),Gal6S(b1-4)Glc,0.11
same,glycan array binding signal (z-score),Gal6S(b1-4)GlcNAc,-0.941
same,glycan array binding signal (z-score),Glc(a1-6)Glc(a1-6)Glc,0.269
same,glycan array binding signal (z-score),[22],1.14
same,glycan array binding signal (z-score),[23],-0.836
